# SMN2 splice up = increases expression of the SMN2 splice variant | Potency, µM (highest dose often 46.1 µM), for the others: top-dose activity change, positive = activation, most hits filed as activators | AID 1458 | HEK293 SMN2-luciferase splicing reporter, luminescence, 30-36 h | 210,000 tested, 2.8% active; note: % of control where 0% means no effect; nearly all actives have a fitted effect of over 55% in size
#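 qHTS luciferase splicing reporter: luminescence rises when SMN2 exon 7 is included in transfected HEK293 cells. Compound exposure lasted 30-36 h at 37C, with 4.5 mM final sodium butyrate as control, followed by a ONE-Glo read.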
# Rab9 prom act = activators of Rab9 promoter. Huh7 Rab9 promoter-luciferase reporter, luminescence, 24 h. Potency, µM (doses to about 9.22 µM), inactives show top-dose activation, negative = inhibition, usual class: activators. 320,000 tested, 2.8% active. AID 485297; note: % of control where 0% means no effect; nearly all actives have a fitted effect of over 60% in size
#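 Steps: seed 1500 Huh7 Rab9-luc cells per well, rest 2 h at 37 °C; add compound in DMSO; incubate 24 h; add luciferase reagent, 10 min ambient; read luminescence.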
# ELG1 genotoxic = induces genotoxicity in HEK293T cells with luciferase-tagged ELG1; HEK293T ELG1-luciferase reporter, luminescence, 16 h; Potency, µM (top dose mostly 46 µM), for inactives: at the top dose activity change, positive = activation, actives largely listed as activators; 330,000 tested, 1.3% active; note: % of control where 0% means no effect; nearly all actives have a fitted effect of over 60% in size
#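 After overnight (16 hr) compound treatment at 37 °C, ELG1-luciferase HEK293T cells were lysed with ONE-Glo; luminescence quantified 30 min later at room temperature.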
# NPC1 prom act = NPC1 promoter activation; Huh7 NPC1 promoter luciferase reporter, 24 h; Potency, µM (titrated, usually from 9.22 µM), without a hit: at the top dose activation, actives largely listed as activators; 320,000 tested, 2.4% active; note: % of control where 0% means no effect; nearly all actives have a fitted effect of over 60% in size
#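 Quantitative HTS used a cell-based reporter: Huh7 cells stably bearing the NPC1 promoter upstream of luciferase were treated with compounds for 24 h, and promoter activation was read as luminescence.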
# FLuc modulator = firefly luciferase modulation, counter-screen for miR-21 project | P08659 | purified FLuc, Km substrates, luminescence inhibition | Potency, µM (highest dose often 57.5 µM), for inactives: top-dose activity change, negative = inhibition, hits mostly inhibitors | 360,000 tested, 6.9% active;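 note: plate controls were vehicle for no effect and reference inhibitor for full effect; nearly all actives have a fitted effect of over 55% in size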
# Target sequence (P08659 whole entry, looked up): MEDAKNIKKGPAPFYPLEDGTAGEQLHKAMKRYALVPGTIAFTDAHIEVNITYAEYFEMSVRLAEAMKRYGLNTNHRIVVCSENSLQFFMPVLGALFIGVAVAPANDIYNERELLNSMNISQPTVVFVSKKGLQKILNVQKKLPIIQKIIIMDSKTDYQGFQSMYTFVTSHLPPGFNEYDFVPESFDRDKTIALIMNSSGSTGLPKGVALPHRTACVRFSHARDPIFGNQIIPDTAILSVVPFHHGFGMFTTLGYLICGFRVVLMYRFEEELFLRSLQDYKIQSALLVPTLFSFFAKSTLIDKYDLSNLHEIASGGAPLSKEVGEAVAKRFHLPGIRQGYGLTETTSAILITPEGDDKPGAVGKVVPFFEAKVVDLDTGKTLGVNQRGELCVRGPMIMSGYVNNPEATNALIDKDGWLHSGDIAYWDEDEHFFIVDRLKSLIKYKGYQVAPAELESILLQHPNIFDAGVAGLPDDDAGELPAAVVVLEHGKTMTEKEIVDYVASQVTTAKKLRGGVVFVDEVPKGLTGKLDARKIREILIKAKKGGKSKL
#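 Purified P. pyralis luciferase (10nM final) with 10uM D-luciferin and 10uM ATP (Km levels) in 50mM Tris acetate pH 7.5, 10mM Mg acetate, 0.01% Tween-20, 0.05% BSA; qHTS 6-point titration, ~60 µM downward; luminescence read.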
# p53 reactivation = re-activators of mutant p53 | H1299 p53-A138V BP100-luciferase reporter, luminescence, 24 h | Potency, µM (series often up to 92.2 µM), inactives show at the highest dose activity change, positive = activation, most hits filed as activators | 320,000 tested, 0.063% active; note: % of control where 0% means no effect; nearly all actives have a fitted effect of over 45% in size
#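 H1299 (p53-null), stable ts p53-A138V + BP100-Luc; 1000 cells/well, Opti-MEM/10% FBS; cpd 4 pt, 1:5; 24 h, 37 deg C, 5% CO2; detection reagent 10 min RT; luminescence.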
# Starred values were filed as active, the others as inactive; ? = inconclusive; . = no result shown; [ ] = another dose, or the depositor's remark. This is a sample that favours compounds with a hit; in the whole collection about 7.3% have one here. Calls come from the whole dose curve; as a rule, active = well fitted curve in the direction sought with a large enough effect; inconclusive = small, poorly fitted or top-dose-only effect, or another doubt; inactive = no such curve, though single readings can be large; an effect the other way counts as inactive or inconclusive. Potency is the fitted concentration of half-maximal effect.
SMILES,SMN2 splice up,Rab9 prom act,ELG1 genotoxic,NPC1 prom act,FLuc modulator,p53 reactivation
Cc1ccc(C(=O)Nc2cc3c(cc2C)n(C)c(=O)c(=O)n3C)cc1,.,.,.,.,-11.0%,.
O=C(c1cc(-c2ccccc2)on1)N1CCCc2ccccc21,.,?,?,12.5%,23.9µM*,9.4%
Cc1cc(C)c2sc(NC(=O)c3ccc([N+](=O)[O-])o3)nc2c1,.,9.6%,1.1%,0.1%,13.5µM*,?
CC(=O)Nc1sc(N/N=C/c2ccccc2F)nc1-c1ccc(C)cc1,.,9.6%,-2.4%,1.4%,7.57µM*,14.5%
CC(=O)c1ccc(NC(=O)c2ccc(CNc3c(N4CCOCC4)c(=O)c3=O)cc2)cc1,.,1.2%,-2.0%,-1.9%,12µM*,26.7%
BrC(=C\c1ccccc1)/C=N/Nc1nc2ccccc2[nH]1,-10.0%,17.6%,9.6%,20.6%,2.69µM*,?
Cc1ccc(N2C(=O)CS(=O)C(c3ccccc3)C2=O)cc1C (stereo not drawn),-2.8%,11.5%,13.5%,4.0%,12µM*,14.9%
CCN(CC)CCCCn1c(-c2ccccc2)nc2c(NCCOC)nc(C)nc21,-0.6%,.,.,.,.,.
CC(=O)Nc1cccc(OCC(=O)Nc2ccc(F)cc2)c1,?,20.2%,5.2%,13.6%,?,?
COc1ccc(/C=N/c2nc3ccccc3n2CCN2CCCCC2)cc1OC,6.6%,-2.4%,-0.5%,-2.8%,-8.9%,3.6%
CC(/C=N\NC(=O)Cn1cncn1)=C/c1ccc(C(C)C)cc1,.,16.2%,10.5%,13.3%,?,10.0%
O=C(O)c1cccc(COc2ccc3c(c2)CCC3)c1,.,3.16µM*,?,3.55µM*,0.0675µM*,-9.0%
CN(Cc1ccccc1)Cc1c(O)ccc2ccccc12,.,0.5%,-2.6%,-0.7%,26.9µM*,.
CCc1nnc2c(Nc3cccc(F)c3)nc3ccc(C(=O)c4ccccc4)cc3n12,-2.5%,.,.,.,-1.6%,.
O=c1[nH]ncc(N/N=C\c2cccs2)c1Cl,?,-2.4%,20.6µM*,-5.1%,-3.0%,-4.0%
CC(C)C1C(=O)Nc2ccc(S(=O)(=O)NCCc3ccc(Cl)cc3)cc21 (stereo not drawn),.,.,.,.,-2.9%,.
COc1cc(C(=O)O/N=C(\N)c2ccncc2)cc(OC)c1OC,-0.5%,-2.0%,4.0%,-0.8%,3.0%,4.7%
Cc1ccc(S(=O)(=O)Nc2nc(C)c(C(=O)N/N=C/c3ccccc3)s2)cc1,-37.5%,6.7%,-20.0%,-1.1%,6.01µM*,3.9%
C[C@H]1CN=C(N(C)C)N1CCCC1CCCCC1,.,-6.6%,-2.4%,-7.7%,4.4%,-14.6%
CC(Oc1ccccc1)C(=O)Nc1cc(Cl)ccc1-n1cncn1 (stereo not drawn),.,0.8%,10.6%,-6.0%,4.9%,-11.5%
C/C(=N/NC(=O)c1ccc(C)s1)c1cccc(NC(=O)COc2ccc(Cl)cc2C)c1,-7.6%,3.1%,7.5%,26.2%,5.36µM*,1.6%
CC(=O)c1cnc(Nc2cccc(Cl)c2Cl)s1,12.6µM*,?,?,23.2%,?,1.4%
COc1ccccc1N1CCN(C(=O)c2cc(-c3ccccc3)on2)CC1,.,-0.2%,-0.5%,-0.3%,2.0%,-2.9%
Cn1cccc1C(=O)OCC(=O)Nc1ccc2c(c1)CCC2,20.2%,?,20.6µM*,?,?,12.0%
CCCC(=O)N1c2nc(-c3ccco3)nn2C2(CCCCC2)[C@@H]2CCCC[C@@H]21,.,.,.,.,-8.7%,.
SMILES,SMN2 splice up,Rab9 prom act,ELG1 genotoxic,NPC1 prom act,FLuc modulator,p53 reactivation
Cc1ccccc1OCCCn1c(=O)sc2ccccc21,17.8µM*,?,17.3%,?,9.53µM*,11.9%
c1cn2cc(CSC3CCCCC3)nc2s1,14.1µM*,3.98µM*,2.31µM*,3.16µM*,12µM*,?
O=C(O)c1cc(OCc2ccccc2)cc(OCc2ccccc2)c1,.,-8.0%,-5.5%,-0.9%,1.2%,-3.2%
Cc1nc(-c2ccccc2)nc2[nH]c(-c3ccccc3)cc(=O)c12,4.8%,14.4%,22.3%,-1.3%,-0.1%,7.9%
COc1ccc2c(c1)/C(=N/OC(=O)c1cccs1)CCC2,-27.5%,-1.3%,13.5%,-0.4%,26.9µM*,-4.4%
CCC1(c2ccc(F)cc2)NC(=O)N(CC(=O)Nc2ccc(-c3nc4ccc(C)cc4s3)cc2)C1=O (stereo not drawn),3.98µM*,1.41µM*,?,2.82µM*,3.38µM*,5.8%
NC(=O)N/N=C/c1ccccc1OC(=O)c1ccccc1Br,-23.2%,-2.1%,-7.7%,-4.6%,26.9µM*,0.4%
CC(=O)n1nc(-c2ccc(C)cc2)nc1NCc1ccco1,?,3.55µM*,?,2.51µM*,1.4%,14.4%
O=C(Cc1ccc(Br)cc1)c1ccc(O)cc1O,.,?,?,3.16µM*,15.1µM*,?
O=C(NCc1ccccc1)C(=O)Nc1cccc(C(=O)O)c1,.,0.316µM*,-5.0%,0.0891µM*,0.675µM*,-5.6%
COc1ccc2nc(SCC(=O)N3CCCCC3)c(C#N)cc2c1,.,-2.7%,0.7%,-2.2%,-1.6%,-4.1%
Cc1ccc(OCc2nc3ccccc3[nH]2)cc1,3.55µM*,0.631µM*,?,1.41µM*,1.35µM*,?
CC(C)(C)n1ncc2c(=O)n(Cc3cccc(C#N)c3)cnc21,.,.,.,.,3.5%,.
CCCCNC(=O)C(c1ccc(OCC(=O)OC)c(C(=O)OC)c1)N(Cc1ccccn1)C(=O)CCCCCN1C(=O)NC(c2ccc(-c3ccccc3)cc2)C(C(=O)OCc2ccccc2)=C1C (stereo not drawn),-9.5%,.,.,.,.,.
O=C(NN=C1C2CC3CC(C2)CC1C3)c1ccccc1O,.,-2.8%,-3.0%,-8.1%,16.9µM*,4.0%
Cn1c(=O)c2c(-c3ccccc3Br)n(C(C)(C)C)cc2n(C)c1=O,4.1%,.,.,.,-15.5%,.
NS(=O)(=O)c1ccc(N/C=C\C(=O)c2ccc(F)cc2)cc1,12.6µM*,3.55µM*,?,3.98µM*,15.1µM*,6.8%
COc1ccc(CN=C2NN=C(c3ccc(Cl)cc3)CS2)cc1,20µM*,3.55µM*,?,3.55µM*,7.57µM*,8.8%
CCCCC(=O)NC(=S)Nc1cc(C(=O)O)ccc1OC,2.9%,-8.1%,0.8%,-2.1%,4.4%,0.4%
COCC(C)NC(=O)c1cc2c(=O)n3cccc(C)c3nc2s1 (stereo not drawn),-15.5%,.,.,.,-0.7%,.
Cc1ccc(C(=O)N/C(=C\c2ccc(Br)cc2)c2nc(=S)[nH][nH]2)cc1,-7.2%,1.8%,3.2%,-2.6%,?,-7.7%
Cc1cccc(-n2c(C)cc(C=C3C(=O)c4ccccc4C3=O)c2C)c1,-20.6%,?,?,?,0.849µM*,?
Cc1cc(C)c2c(CC(=O)Nc3c(C(=O)Nc4ccc(Cl)cc4)oc4ccccc34)coc2c1,14.1%,.,.,.,-9.5%,.
